Experimental data: PubChem BioAssay (NCATS)
Results filed as inconclusive are left out. The source made the active and inactive calls. Calls come from the whole dose curve; as a rule, active = well fitted curve in the direction sought with a large enough effect; inconclusive = small, poorly fitted or top-dose-only effect, or another doubt; inactive = no such curve, though single readings can be large or run the other way.
% is set by controls: 0 for no effect and ±100 for the full control effect.

These compounds were tested against Metallo-beta-lactamase type 2 (Klebsiella pneumoniae) (UniProt C7C422) (assay: qHTS to identify inhibitors of the New Delhi Metallo-beta-lactamase (NDM): assay validation screen against the NCATS LOPAC Collection (AID 1794843)). Conditions: NDM-1 enzyme, nitrocefin hydrolysis, absorbance 485 nm; series mostly up to 38.4 µM; activity change, negative = inhibition: at the top concentration.
Sequence of Metallo-beta-lactamase type 2 (Klebsiella pneumoniae) (C7C422 whole entry, looked up): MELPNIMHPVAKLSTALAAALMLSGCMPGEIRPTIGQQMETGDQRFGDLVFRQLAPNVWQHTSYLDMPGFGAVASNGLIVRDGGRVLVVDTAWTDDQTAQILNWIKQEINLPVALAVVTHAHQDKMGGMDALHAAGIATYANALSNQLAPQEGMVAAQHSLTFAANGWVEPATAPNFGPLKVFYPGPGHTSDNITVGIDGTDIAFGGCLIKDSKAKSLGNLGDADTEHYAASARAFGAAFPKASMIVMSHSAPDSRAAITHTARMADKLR
Outline: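 Absorbance at 485 nm from nitrocefin turnover (50 uM solution added), read at plateau, gives the read-out. Compounds in DMSO were incubated first with 2 nM final NDM-1 in pH 7.0 HEPES buffer containing 1 uM ZnSO4 and 0.01% Tween20.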
For `C[C@H](N)CN1CCc2ccc(Br)cc21`, the “activity change, negative = inhibition” value was -3.57% (inactive).
`C[N+]1(C)CCN(c2ccccc2)CC1` was tested, and the “activity change, negative = inhibition” value was 2.96% (inactive).
In the case of `C[C@H]1C2Cc3ccc(O)cc3[C@@]1(C)CCN2CC1CC1`, the “activity change, negative = inhibition” value is reported as -0.198% (inactive).
With `C[N+]1(C)CCc2cc3c(cc2[C@H]1[C@@H]1OC(=O)c2c1ccc1c2OCO1)OCO3` the “activity change, negative = inhibition” value was 5.01% (inactive).
For `CC(C)(C)c1o[nH]c(=O)c1CC(N)C(=O)O` (stereo not given), the “activity change, negative = inhibition” value was -3.96% (inactive).
In the case of `O=c1ccc2[nH]cc(C3=CCNCC3)c2[nH]1`, the “activity change, negative = inhibition” value is reported as -0.84% (inactive).
In the case of `CC(=O)NBr`, the “activity change, negative = inhibition” value is reported as 4.01% (inactive).
`CCCN(CCC)[C@H]1CCc2c(F)ccc(O)c2C1` was tested, and the “activity change, negative = inhibition” value was -0.585% (inactive).
In the case of `CC1(C(=O)O)C2CCC(O2)C1(C)C(=O)O` (stereo not given), the “activity change, negative = inhibition” value is reported as -0.247% (inactive).
`C[N+]1(C)CCOC(O)(c2ccc(-c3ccc(C4(O)C[N+](C)(C)CCO4)cc3)cc2)C1` (stereo not given) was tested, and the “activity change, negative = inhibition” value was 9.22% (inactive).
In the case of `C[N+](C)(C)CCOC(=O)CBr`, the “activity change, negative = inhibition” value is reported as -0.507% (inactive).
For `CN1CC[C@@]2(C)c3cc(OC(=O)Nc4ccccc4)ccc3N(C)[C@@H]12`, the “activity change, negative = inhibition” value was -1.76% (inactive).
For `CC(N)[C@H](O)c1ccc(O)c(O)c1` (stereo not given in full), the “activity change, negative = inhibition” value was -14.3% (inactive).
In the case of `CP(=O)(O)C1=CCNCC1`, the “activity change, negative = inhibition” value is reported as -1.31% (inactive).
`Cc1[nH]c2ccc(O)cc2c1CCN` was tested, and the “activity change, negative = inhibition” value was 3.32% (inactive).
With `NCCCP(=O)(O)O` the “activity change, negative = inhibition” value was -0.772% (inactive).
`C[N+](C)(C)CC#CCOC(=O)Nc1cccc(Cl)c1` was tested, and the “activity change, negative = inhibition” value was -0.49% (inactive).
In the case of `COc1ccc(OC)c(C(O)C(C)N)c1` (stereo not given), the “activity change, negative = inhibition” value is reported as 0.0617% (inactive).
For `C=CCN1CCC23c4c5ccc(O)c4O[C@H]2C(=O)CC[C@@]3(O)C1C5` (stereo not given in full), the “activity change, negative = inhibition” value was -2.14% (inactive).
`Nc1ccc(CCN2CCN(c3cccc(C(F)(F)F)c3)CC2)cc1` was tested, and the “activity change, negative = inhibition” value was 0.354% (inactive).
In the case of `NCC(CP(=O)(O)O)c1ccc(Cl)cc1` (stereo not given), the “activity change, negative = inhibition” value is reported as -9.06% (inactive).
In the case of `NC(=O)COc1c(F)cc(SCCNS(=O)(=O)c2ccccc2)cc1F`, the “activity change, negative = inhibition” value is reported as 1.09% (inactive).
For `Cc1o[nH]c(=O)c1CC(N)C(=O)O` (stereo not given), the “activity change, negative = inhibition” value was -6.05% (inactive).
In the case of `N[C@@H](Cn1oc(=O)[nH]c1=O)C(=O)O`, the “activity change, negative = inhibition” value is reported as -17.5% (inactive).
With `c1ccc2c(c1)[I+]c1ccccc1-2` the “activity change, negative = inhibition” value was -9.84% (inactive).
In the case of `CCOC(=O)c1ncn2c1[C@@H]1CCCN1C(=O)c1cc(OC)ccc1-2`, the “activity change, negative = inhibition” value is reported as -3.74% (inactive).
`CC(N)Cc1c[nH]c2ccc(OCc3cccs3)cc12` (stereo not given) was tested, and the “activity change, negative = inhibition” value was -1.53% (inactive).
`NCCc1c[nH]c2ccc(C(N)=O)cc12` was tested, and the “activity change, negative = inhibition” value was -4.43% (inactive).
In the case of `O=[N+]([O-])/C=C/c1ccc2c(c1)OCO2`, the “activity change, negative = inhibition” value is reported as 9.05% (inactive).
`CCCN(CCC)[C@@H]1CCc2cccc(O)c2C1` was tested, and the “activity change, negative = inhibition” value was 1.39% (inactive).
For `c1ccc2c(N3CCNCC3)cccc2c1`, the “activity change, negative = inhibition” value was -8.41% (inactive).
`CCN1C[C@@]2(COC)C3[C@@H](OC)C4[C@@H]1C3([C@@H]1C[C@]3(O)[C@H](OC(=O)c5ccccc5)[C@@H]1[C@]4(OC(C)=O)[C@@H](O)[C@@H]3OC)[C@H](OC)C[C@H]2O` was tested, and the “activity change, negative = inhibition” value was -1.67% (inactive).
In the case of `Cc1cc([C@@H]2CCCN2C)on1`, the “activity change, negative = inhibition” value is reported as -2.5% (inactive).
`NC(CCCCCP(=O)(O)O)C(=O)O` (stereo not given) was tested, and the “activity change, negative = inhibition” value was 19.3% (inactive).
`O=C1/C(=C/c2ccccc2)C[C@@]2(O)[C@H]3Cc4ccc(O)c5c4[C@@]2(CCN3CC2CC2)[C@H]1O5` was tested, and the “activity change, negative = inhibition” value was 13.1% (inactive).
`C=CCN1C[C@@H](C)N([C@H](c2ccc(C(=O)N(CC)CC)cc2)c2cccc(OC)c2)C[C@@H]1C` was tested, and the “activity change, negative = inhibition” value was 14.5% (inactive).
In the case of `O=C(NC1CN2CCC1CC2)c1cc2ccoc2cn1` (stereo not given), the “activity change, negative = inhibition” value is reported as -4.83% (inactive).
In the case of `OCc1cnc[nH]1`, the “activity change, negative = inhibition” value is reported as -1.44% (inactive).
In the case of `CC(=O)OCC1=C(C(=O)O)N2C(=O)[C@@H](NC(=O)CCC[C@@H](N)C(=O)O)[C@H]2SC1`, the “activity change, negative = inhibition” value is reported as -0.99% (inactive).
With `CCCCCCCCCCCCCC(=O)O[C@@H]1[C@@H](C)[C@@]2(O)[C@@H](C=C(CO)C[C@@]3(O)C(=O)C(C)=C[C@@H]23)C2C(C)(C)[C@@]21OC(C)=O` (stereo not given in full) the “activity change, negative = inhibition” value was -1.93% (inactive).
